# Test results from PubChem BioAssay (NCI).
# This is part of a sample that, as a whole, favours compounds with a hit. Of some 79,000 tested, about 15% had one in any assay. Calls of active or inactive are those of the source. Cut-off read from the data, not from the text of the source: active = growth inhibition above about 70%; inactive = the rest.
# Experiment: NCI Yeast Anticancer Drug Screen. Data for the sgs1 strain (AID 173);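 note: 0% = growth of vehicle-only control cultures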
# Details: S. cerevisiae sgs1 mutant, at 100.0 µM, active compounds read high
# Procedure, shortened: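 Each compound was added to cultures of the altered yeast strain. Growth was recorded, and inhibition was derived by comparison with vehicle controls.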
row,Compound,growth inhibition
1,CN(C)c1ccc(C2CC(C)(O)Oc3cc4c(cc32)OCO4)cc1 (stereo unspecified),87% (active)
2,O=P(NC1CCCCC1)(OCc1ccccc1)OCc1ccccc1,17% (inactive)
3,COc1oc(C(=O)NC2CCCCC2)c(-c2ccc(Cl)cc2)c1S(=O)(=O)c1ccccc1,84% (active)
4,C[Si](C)(C)/C=C/CCNC(C#N)c1ccccc1 (stereo unspecified),94% (active)
5,CCOc1ccc(NC(=O)C2=C(C)NC(C)=C(C(=O)Nc3ccc(OCC)cc3)C2c2cccc([N+](=O)[O-])c2)cc1,84% (active)
6,CN(C)CCOC1(Cc2ccc(F)cc2)CCC(C(C)(C)C)CC1 (stereo unspecified),99% (active)
7,CC1(C)CC(=O)C(/C=N/c2nc(-c3ccccc3)cs2)=C(O)C1,83% (active)
8,CC(=O)Nc1ccc2c(c1)Cc1cc(N=C3C=CC(=O)O3)ccc1-2,99% (active)
9,O=C1C=C(Cl)C(=O)C(c2ccc(Cl)cc2)=C1,96% (active)
10,CNCCCNc1c2ccccc2nc2cccc([N+](=O)[O-])c12,95% (active)
11,CCCCCCCCCCCC(O)S(=O)(=O)O (stereo unspecified),96% (active)
12,CC(C)OC(=O)c1ccc(CCc2cc(O)c(Br)cc2O)cc1,95% (active)
13,CCc1cc(O)c(Cl)c(C)c1Cl,92% (active)
14,C(=Nc1ccc(-c2cc(-c3ccccc3)nc3ccc4ccccc4c23)cc1)c1ccccc1,64% (inactive)
15,CSc1nc(C)c(CCOC(C)=O)c(N=P(c2ccccc2)(c2ccccc2)c2ccccc2)n1,93% (active)
16,CS(=O)(=O)SCc1ccc([N+](=O)[O-])cc1,97% (active)

row,Compound,growth inhibition
1,Cc1cc(-c2cc(C)c(O)c(C(C)(C)C)c2)cc(C(C)(C)C)c1O,59% (inactive)
2,Nc1cc(N)c(N=Nc2cccc3c(S(=O)(=O)O)cccc23)cc1N=Nc1cc([N+](=O)[O-])ccc1O,59% (inactive)
3,Nc1ccc(F)cc1S,97% (active)
4,Brc1ccccc1-c1ncc(-c2ccccc2)o1,60% (inactive)
5,COc1cc(C2SCC(=O)N2c2ccc(-c3ccc(-n4c(-c5ccccc5)nc5ccccc5c4=O)cc3)cc2)ccc1O (stereo unspecified),10% (inactive)
6,Nc1ncnc2c1ncn2C1OC(CO)CC1O (stereo unspecified),90% (active)
7,CCOC(=O)C1N=[N+](c2ccccc2)C(=O)/C1=C\n1c(=S)[nH]c2ccc([N+](=O)[O-])cc21 (stereo unspecified),16% (inactive)
8,O=C(NNc1ccccc1)c1ccc(Cl)c(Cl)c1,47% (inactive)
9,Cc1ccc(CC2(OCCN(C)C)CCC(C(C)(C)C)CC2)cc1 (stereo unspecified),99% (active)
10,C[C@]12CC[C@H](O)CC1=CC[C@@H]1C2CC[C@]2(C)C(=O)NC(=O)CC12 (stereo partly specified),97% (active)
11,CCCC/C=C/C(C)(C(=O)OCC)C(=O)OCC,38% (inactive)
12,O=C(/C=C(/c1ccccc1)N1CCCCC1)c1ccccc1,97% (active)
13,COc1c(O)c(C=O)c(Br)c(C=O)c1O,94% (active)
14,Cc1ccc(Cl)cc1NC(=O)OCCN(C)C(=O)Nc1cc(Cl)ccc1C,8% (inactive)
15,Cc1nc2ccccc2nc1NNc1ccccc1,24% (inactive)
